High-throughput results (PubChem)
Shown are actives, neighbours in structure and some others; about 6.6% of the full set was active somewhere.
SW480 rereplic = A quantitative high throughput screen for small molecules that induce DNA re-replication in SW480 colon adenocarcinoma cells | Potency, µM (doses to about 46.1 µM), for inactives: at the top dose re-replication activation, hits mostly activators | 340,000 tested, 1.8% active | AID 624297, 2012 | SW480 DNA re-replication, Hoechst DNA content imaging, 48 h; also: % of control where 0% means no effect; nearly all actives have a fitted effect of over 55% in size
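First, 250 cells per well were seeded. Next, compound or vehicle (23 nL) was pinned in, plates sat 48 hr at 37 C. Finally Hoechst was added for 40 min before fluorescence scanning.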
KB-V1 MDR tox = qHTS assay for MDR1-selective chemotherapeutics: Primary screen using the drug-selected MDR subline cells KB-V1. Potency, µM (highest dose often 46.1 µM), hits mostly cytotoxic. KB-V1 MDR cells viability, CellTiter-Glo, 72 h. 400,000 tested, 3.4% active. AID 1347076, 2019; also: % is scaled to controls: 0 for no effect and ±100 for the full control effect; nearly all actives have a fitted effect of over 60% in size
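KB-V1 cells (P-gp-expressing MDR subline of KB-3-1) in phenol-red-free DMEM with 10% FBS were exposed to library compounds over a concentration series for 72 h at 37 degrees C. Viability read by CellTiter-Glo luminescence; concentration-effect curves fitted after normalization.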
MCF10A rereplic = A quantitative high throughput screen for small molecules that induce DNA re-replication in MCF 10a normal breast cells; MCF 10A DNA re-replication, Hoechst nuclear intensity, 48 h; Potency, µM (top dose mostly 46.1 µM), for inactives: at the top dose activity, positive = re-replication, usual class: activators; 350,000 tested, 2.9% active; AID 624296, 2012; also: % of control where 0% means no effect; nearly all actives have a fitted effect of over 50% in size
PTAP TSG101 blk = qHTS Assay for Iinhibitors of HIV-1 Budding by Blocking the Interaction of PTAP/TSG101 | Tumor susceptibility gene 101 protein (Homo sapiens), Q99816 | Fluorescence polarization, FITC-PTAP peptide / Tsg101 binding | Potency, µM (doses to about 115 µM), for inactives: at the highest dose activity change, negative = inhibition, actives largely listed as inhibitors | 340,000 tested, under 10 active | AID 493005, 2010; active = well fitted inhibition curve with a large enough effect in the main read-out, with a control signal flat, not every such curve was filed as active; inconclusive = small, poorly fitted or top-dose-only effect, or effect the other way, or a change in a side signal; inactive = no such curve, though single readings can be large or run the other way; also: % of control where 0% means no effect
Target sequence (Q99816 whole entry, looked up): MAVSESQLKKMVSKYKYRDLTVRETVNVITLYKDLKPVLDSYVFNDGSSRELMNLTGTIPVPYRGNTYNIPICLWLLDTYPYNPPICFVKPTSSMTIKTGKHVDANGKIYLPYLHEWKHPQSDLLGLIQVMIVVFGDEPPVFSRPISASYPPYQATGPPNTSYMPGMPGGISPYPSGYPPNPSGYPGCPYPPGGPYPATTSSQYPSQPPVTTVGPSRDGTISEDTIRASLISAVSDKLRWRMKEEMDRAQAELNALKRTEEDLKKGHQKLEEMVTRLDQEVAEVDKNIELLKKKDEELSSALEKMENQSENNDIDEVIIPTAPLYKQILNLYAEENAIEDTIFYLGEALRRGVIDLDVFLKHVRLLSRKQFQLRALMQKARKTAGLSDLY
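Fluorescence anisotropy tracks displacement of a FITC-tagged PTAP peptide (50 nM) from the Tsg101 binding domain (10 uM), following a 20 min room-temperature incubation at pH 7.5.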
RGS4 inhibitor = Inhibitors of Regulator of G Protein Signaling (RGS) 4: qHTS. Transcreener GDP fluorescence polarization, RGS4-accelerated GTP hydrolysis. 390,000 tested, 0.039% active. Potency, µM (highest dose often 114 µM), inactives show at the highest dose activity change, negative = inhibition, actives largely listed as inhibitors. Regulator of G-protein signaling 4 (Homo sapiens), P49798. AID 504845, 2011; also: % is scaled to controls: 0 for no effect and ±100 for the full control effect; nearly all actives have a fitted effect of over 75% in size
Target sequence (P49798 whole entry, looked up): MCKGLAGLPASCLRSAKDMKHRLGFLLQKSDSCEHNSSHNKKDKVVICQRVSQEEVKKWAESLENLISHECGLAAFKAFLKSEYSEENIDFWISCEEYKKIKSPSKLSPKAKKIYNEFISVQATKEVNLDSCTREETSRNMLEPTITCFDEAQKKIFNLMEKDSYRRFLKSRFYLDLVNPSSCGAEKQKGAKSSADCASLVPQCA
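MLSMR compounds (23 nl, pin-transferred) preincubated 10 min at room temperature with a 500nM (2x) first reagent, then RGS4 at 900nM (2x) plus Transcreener GDP mix added; fluorescence polarization (620/688 nm) read before and after 90 min at 30 °C.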
KB-3-1 cytotox = qHTS assay for MDR1-selective chemotherapeutics: Primary screen using the parental adenocarcinoma cell KB-3-1. KB-3-1 viability, CellTiter-Glo ATP luminescence, 72 h. Potency, µM (series often up to 46.1 µM), usual class: cytotoxic. 400,000 tested, 1.4% active; also: % is scaled to controls: 0 for no effect and ±100 for the full control effect; nearly all actives have a fitted effect of over 60% in size
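Screening of KB-3-1 cells (DMEM, 10% FBS, phenol-red free) ran from lowest to highest compound concentration; after 72 h at 37 °C viability was read luminescently and curves fitted.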
The depositor's hits bear a star; i = inactive; ? = inconclusive; · = no result given; ! = repeats disagree; [ ] = another dose, or the depositor's remark. Unless noted, calls follow the shape of the dose curve; as a rule, active = well fitted curve in the direction sought with a large enough effect; inconclusive = small, poorly fitted or top-dose-only effect, or another doubt; inactive = no such curve, though single readings can be large; an effect the other way counts as inactive or inconclusive. Potency is read from the fitted curve at half-maximal effect.

SMILES | SW480 rereplic | KB-V1 MDR tox | MCF10A rereplic | PTAP TSG101 blk | RGS4 inhibitor | KB-3-1 cytotox
O=C(NNc1nc(-c2ccccc2)cs1)c1ccco1 | 18.4µM* | i | 3.4% | -4.3% | -31.3% | i
COC(=O)CC(=O)CSc1nc2c(cc1C#N)CCCCC2 | -9.1% | i | ? | -6.5% | -23.8% | i
Cc1noc(/C=C/c2cccnc2)c1[N+](=O)[O-] | ? | i | ? | -7.3% | -43.7% | 20.6µM*
Cc1ccc(Sc2nc3ccc(C)cn3c(=O)c2/C=N/O)cc1 | ? | i | 16.4µM* | -3.3% | 2.1% | i
FC(F)(F)c1cccc(NC(=S)NCc2ccc(Cl)cc2)c1 | 7.3% | ? | 18.4µM* | -5.2% | -0.7% | ?
CSc1ncccc1C(=O)OCC(=O)Nc1ccc(S(=O)(=O)N2CCCC2)cc1 | -4.9% | i | -1.1% | -2.4% | 8.3% | i
CCOc1cc(C(=O)OCC(=O)Nc2cccc(S(=O)(=O)NC3=NCCCCC3)c2)cc(OCC)c1OCC | -0.6% | 8.2µM* | 7.6% | -2.8% | -26.5% | i
O=C(Nc1ccc(S(=O)(=O)Nc2ncccn2)cc1)c1cc(=O)c2ccccc2o1 | · | i | · | · | 2.6% | i
O=C(CSc1nc2c([nH]c3ccccc32)c(=O)n1-c1ccccc1)N1CCc2ccccc21 | · | · | · | · | 23.8% | ·
COc1ccccc1NC(=O)C1=C(C)Nc2c(C(=O)Nc3ccc(F)cc3)cnn2C1c1ccc(Cl)cc1 (stereo not given) | · | · | · | · | 5.8% | ·
O=c1c2ccccc2nc(SCc2cccc(F)c2)n1Cc1ccco1 | -0.9% | 7.31µM* | ? | -4.0% | 8.8% | ?
CC#CC[N+](C)(C)CCCCCCCC | -0.2% | i | 3.7% | 2.8% | 7.1% | 18.4µM*
CCN(CC)c1nc2c(c(=O)[nH]c(=O)n2C)n1Cc1ccccc1Cl | -17.7% | ? | -0.5% | -6.9% | -14.2% | i
N#CN=c1snc(-c2ccccc2)n1-c1ccc(Cl)cc1 | · | i | · | · | -7.6% | i
COc1ccc(C2OC(=O)CC2C(=O)NC2CCCCCC2)cc1OC (stereo not given) | ? | 13µM* | 6.7% | -0.9% | 37.4% | i
Cc1ccc(-c2nc3ccccn3c2C=O)cc1 | -5.0% | ? | -7.5% | -0.7% | -44.4%[56.9 µM] | i
CC1(C)N=C(SCC(=O)Nc2ccc(Cl)cc2Cl)C(c2ccccc2)=N1 | 2.7% | 20.6µM* | ? | -5.9% | -4.4% | i
N#Cc1c([N+](=O)[O-])cc([N+](=O)[O-])cc1S(=O)(=O)Cc1ccccc1 | 5.17µM* | ? | ? | -5.6% | ? | 23.1µM*
CCc1nnc(N/N=C/c2ccccc2F)n1N | ? | i | 25.9µM* | -1.3% | ? | i
COc1ccc(NC(=O)Cn2cnc3c(nc4n3CCCCC4)c2=O)c(OC)c1 | · | i | · | · | 9.1% | i
CN(Cc1ccccc1)c1nc2c(c(=O)[nH]c(=O)n2C)n1Cc1ccccc1 | -11.9% | 9.2µM* | ? | -6.8% | -28.1% | i
CCCCOP(=O)(OCCCC)C(Nc1ccccc1)c1ccc2c(c1)OCO2 (stereo not given) | -59.8% | 7.31µM* | ? | -8.0% | -20.3% | ?
COc1ccc(C(C)NC(=O)c2cccc([N+](=O)[O-])c2)cc1OC (stereo not given) | 6.6% | 16.4µM* | -1.0% | -1.2% | 22.5% | i
O=S(=O)(N/N=C\c1ccc(-c2ccccc2Cl)o1)c1ccccc1 | ? | i | ? | -0.5% | -35.6% | i
O=C(c1ccco1)N1CCN(c2nc(C3CC3)nc3sc4c(c23)CCCC4)CC1 | -2.5% | 20.6µM* | -4.6% | -7.2% | -29.7% | i
SMILES | SW480 rereplic | KB-V1 MDR tox | MCF10A rereplic | PTAP TSG101 blk | RGS4 inhibitor | KB-3-1 cytotox
COc1cccc(C(=O)/C=C/c2ccc(OCC#N)c(OC)c2)c1 | 23.1µM* | ? | 9.2µM* | -0.3% | ? | ?
Cc1cc(C)nc(SCC(=O)Nc2sc3c(c2C#N)CCC(C)C3)n1 (stereo not given) | 1.5% | ? | 17.7% | 1.9% | 2.9% | i
O=C(OCc1ccccc1)N1CCOCCOCCN(C(=O)OCc2ccccc2)CCOCCOCC1 | -1.9% | ? | -8.4% | -3.8% | -0.3% | i
COCCn1c(N)c(C#N)c2nc3ccccc3nc21 | ? | i | ? | -7.8% | 0.0% | i
COc1ccccc1-n1cnnc1SCc1csc(-c2ccccc2)n1 | 9.1% | i | -7.4% | -3.3% | -19.4% | i
Cc1cc(C)n(-c2nc3ccccc3nc2Nc2cccc(C(F)(F)F)c2)n1 | · | i | · | · | -3.1% | i
O=c1oc2cc(O)ccc2cc1S(=O)(=O)c1ccccc1 | 1.5% | ? | 2.59µM* | 3.5% | -11.0% | i
CC(=O)N1CCN(C(=S)Nc2ccc(SC(F)F)cc2)CC1 | 1.8% | 20.6µM* | 11.0% | -1.6% | -11.1% | i
CCOC(=O)c1cccc(NC(=O)c2cc3c(=O)n(C)c4ccccc4c3n2C)c1 | · | i | · | · | 0.9% | i
Cc1cc(C)n(-c2ccc(Cl)c(C(=O)NCc3ccccc3)n2)n1 | -0.3% | 11.6µM* | -8.9% | 0.5% | -4.9% | i
Cc1c2c(n3c(nc4ccccc43)c1C#N)N(CCCN(C)C)CC2 | 9.2µM* | ? | 14.6µM* | -3.5% | -13.8% | i
CC12CCC=CC1C(c1ccc3ccccc3c1)N(Cc1ccccc1)C2=O (stereo not given) | · | · | · | · | -16.9% | ·
O=C(Nc1cccc(Cl)c1)Nc1nccs1 | 0.7% | i | 8.9% | -17.8% | 12.5% | i
Cc1ccc(CN2CCN(CC(=O)NCCCN3CCN(c4ccc(F)cc4)CC3)C2=O)cc1 | -2.6% | i | 4.6% | -3.1% | -11.7% | 16.4µM*
CCOc1cc(C(=O)Nc2ccc3c4c(cccc24)C(=O)N3CC)cc(OCC)c1OCC | -6.5% | 9.2µM* | 19.3% | 5.8% | -18.5% | i
COc1ccc(CN(Cc2nc3ccccc3c(=O)[nH]2)C(=O)C(C)(C)C)cc1 | -0.1% | i | 4.0% | -4.4% | -45.3% | i
O=C(/C=C/c1cn(CC(O)CN2CCCCC2)c2ccccc12)c1cccs1 (stereo not given) | 20.6µM* | 23.1µM* | 23.1µM* | 23.0% | -1.1% | ?
O=C(NCCC1=CCCCC1)C(=O)NCC(c1ccco1)N1CCN(c2ccccc2)CC1 (stereo not given) | ? | ? | ? | 0.5% | 19.8% | i
Cc1c(C(=O)NC(C)c2ccccc2)c(-c2ccccc2)nn1-c1ccccc1 (stereo not given) | -2.6% | i | -1.1% | -0.5% | -48.4% | i
